Data from PubChem BioAssay (NCATS).
A number with no mark means an inactive call. Activity calls are given as the source filed them. Calls follow the shape of the dose curve; as a rule, active = well fitted inhibition curve with a large enough effect; inconclusive = small, poorly fitted or top-dose-only effect; inactive = flat fitted curve, though single readings scatter.

biological target: DNA polymerase III PolC-type (Bacillus subtilis (strain 168)) (UniProt P13267); experiment: qHTS Validation Assay for the Inhibitors of DNA Replication in Gram-Positive Bacteria (AID 485295); conditions: Gram-positive bacterial DNA replication assay; series mostly up to 57.1 µM; activity change, negative = inhibition: at the top concentration;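 also: reconstituted holoenzyme with PolC plus beta clamp SSB and primase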
Experimental: B Subtilis DNA polymerase III holoenzyme complex was assayed for DNA production by fluorescent detection of the double-stranded DNA product with PicoGreen dye. The holoenzyme complex was reconstituted from the following purified protein components: DNA Polymerase III, beta subunit processivity factor, SSB single-stranded DNA binding protein, and Primase. Single-stranded, circular M13Gori was used as a substrate with dNTPs and NTPs also supplied to the substrate reagent. Compounds from the NCGC collection were incubated with the holoenzyme mixture for […] at room temperature to allow binding to occur, and then the reaction was started by the addition of substrate. After 30 min incubation at room temperature, PicoGreen solution containing EDTA was added to stop the reaction and to visualize the double-stranded DNA produced. Reaction progress was measured in a ViewLux CCD imager in fluorescence intensity mode by using 480 nm excitation and 540 nm emission filter set.
1. Thaw screening compounds.
2. Label assay plates. Prepare pipette tips, reagent reservoirs, buffers and controls.
1. Thaw Enzymes, DNA template, Nucleotides and PicoGreen dye concentrate. Thawed enzymes are stable on ice for ~1
week. Other thawed components are stable indefinitely.
2. Prepare sufficient quantities of Enzyme, Substrate and PicoGreen Quench mixes (according to Table II). For the number of
compound plates being screened.
3. Ensure that the tip wash station reservoirs have clean water and turn on recirculating chiller so that the chilled deck position
1. Load 2 uL of EDTA controls (250 mM, Background, 100 % inhibition) and 2 uL of DMSO controls (Negative control, 0%
inhibition) in the screening plates (flat-bottomed black 384-well polypropylene, Greiner Bio-one).
2. Place Enzyme mix reservoir on the chiller position of the liquid handler deck. Make sure that chiller will maintain
temperature of Enzyme mix at 4degC. Substrate mix and PicoGreen Quench can be stored at room temp.
3. Program liquid handling robotics to dispense 18 uL of Enzyme mix into assay plates. Wash tips.
4. Aspirate and dispense 2 uL of compound from compound plates, mix and Incubate at room temperature for 10 minutes.
5. Aspirate 5 ul of Substrate mix, dispense into assay plates and mix by pipetting. Wash tips.
6. Incubate at room temperature (21 +/- 1 deg C) for 20 minutes.
7. Quench reactions by addition of 25 uL PicoGreen Quench mix and mix by pipetting (using HTS robotics or bulk reagent
dispenser such as a Multidrop or uFill). Keep plates in the dark or stacked until ready to read fluorescence.
8. Read fluorescence intensity of plates on plate reader using "Fluorescein (Ex 485 nm/ Em 535 nm, 0.1s)" setting.

Sequence of DNA polymerase III PolC-type (Bacillus subtilis (strain 168)) (P13267 whole entry, looked up): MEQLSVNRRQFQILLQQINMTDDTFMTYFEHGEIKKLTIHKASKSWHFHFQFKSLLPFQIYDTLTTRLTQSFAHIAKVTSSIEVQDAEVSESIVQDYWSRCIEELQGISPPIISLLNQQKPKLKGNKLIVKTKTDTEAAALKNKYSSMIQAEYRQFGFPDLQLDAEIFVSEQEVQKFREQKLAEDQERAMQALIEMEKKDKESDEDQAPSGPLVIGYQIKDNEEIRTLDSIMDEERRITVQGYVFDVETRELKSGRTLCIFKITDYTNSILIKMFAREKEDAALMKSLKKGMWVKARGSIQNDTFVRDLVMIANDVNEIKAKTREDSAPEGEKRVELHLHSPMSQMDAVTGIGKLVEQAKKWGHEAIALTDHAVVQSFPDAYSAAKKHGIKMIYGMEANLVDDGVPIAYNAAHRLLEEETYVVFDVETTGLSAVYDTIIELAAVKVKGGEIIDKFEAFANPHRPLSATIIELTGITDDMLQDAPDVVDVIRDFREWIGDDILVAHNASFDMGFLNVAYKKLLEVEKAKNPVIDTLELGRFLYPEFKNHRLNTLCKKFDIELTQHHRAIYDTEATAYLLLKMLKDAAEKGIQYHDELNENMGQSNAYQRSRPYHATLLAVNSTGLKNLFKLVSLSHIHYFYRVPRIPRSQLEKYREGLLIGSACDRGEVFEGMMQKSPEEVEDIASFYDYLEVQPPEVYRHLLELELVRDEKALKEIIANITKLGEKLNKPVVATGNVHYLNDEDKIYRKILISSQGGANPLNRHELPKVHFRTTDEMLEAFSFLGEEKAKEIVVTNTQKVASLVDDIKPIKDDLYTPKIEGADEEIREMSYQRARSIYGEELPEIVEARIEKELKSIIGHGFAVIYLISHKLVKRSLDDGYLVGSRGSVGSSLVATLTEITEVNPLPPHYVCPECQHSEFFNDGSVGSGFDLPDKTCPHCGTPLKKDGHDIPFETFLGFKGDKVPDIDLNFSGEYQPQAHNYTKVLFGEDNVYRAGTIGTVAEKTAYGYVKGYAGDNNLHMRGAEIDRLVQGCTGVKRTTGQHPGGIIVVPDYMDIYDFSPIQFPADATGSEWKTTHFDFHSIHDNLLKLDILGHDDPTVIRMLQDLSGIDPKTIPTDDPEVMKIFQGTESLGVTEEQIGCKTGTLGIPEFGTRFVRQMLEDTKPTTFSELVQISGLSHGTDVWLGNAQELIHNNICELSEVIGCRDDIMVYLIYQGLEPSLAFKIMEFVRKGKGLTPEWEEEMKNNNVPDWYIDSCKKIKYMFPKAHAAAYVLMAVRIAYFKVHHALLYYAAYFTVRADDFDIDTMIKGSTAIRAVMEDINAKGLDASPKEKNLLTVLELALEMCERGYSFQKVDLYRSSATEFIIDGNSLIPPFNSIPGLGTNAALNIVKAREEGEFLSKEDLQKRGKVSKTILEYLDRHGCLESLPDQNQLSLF

Going from `O=c1[nH]c2cc(Cl)c(Cl)cc2[nH]c1=O` to `O=c1[nH]c2cc([N+](=O)[O-])c([N+](=O)[O-])cc2[nH]c1=O`, the “activity change, negative = inhibition” value rises from -1.46% to 1.92%.

Compared with `CC1(C)CCC=[N+]1[O-]`, `CC12C(=O)OC(=O)C1(C)C1CCC2O1` (stereo not given) is lower in “activity change, negative = inhibition” value: -4.22% for the first, -10.7% for the second.

Compared with `CN(C)c1nc2c(Br)c(Br)c(Br)c(Br)c2[nH]1`, `CN(C)c1nc(N)c(C(=O)N=C(N)N)nc1Cl` is higher in “activity change, negative = inhibition” value: -2.94% for the first, -2.5% for the second.

Compared with `Cc1cc(NC2CCCCC2)nc(-n2nc(C)cc2C)n1`, `Nc1nc(Cl)nc2c1ncn2[C@@H]1O[C@H](CO)[C@@H](O)[C@H]1O` is higher in “activity change, negative = inhibition” value: -0.601% for the first, 5.22% for the second.

Compared with `O=C1/C(=C/c2ccsc2)CC/C1=C\c1cccs1`, `O=C1NC(=O)/C(=C/c2ccc3nccnc3c2)S1` is lower in “activity change, negative = inhibition” value: 0.598% for the first, -1.3% for the second.

Compared with `CN1CCc2cc(O)c(O)cc2C(c2ccccc2)C1` (stereo not given), `N#C/C(=C\c1ccc(O)c(O)c1)C(=O)NCc1ccccc1` is lower in “activity change, negative = inhibition” value: 5.48% for the first, -18.2% for the second.

First: O=[N+]([O-])c1ccc2c(c1)S(=O)(=O)C=C2
Second: O=C(c1ccc(Cl)cc1)N1CCN(c2ccc([N+](=O)[O-])c3ncccc23)CC1
The “activity change, negative = inhibition” value of the first is lower: -6.29% for the first, -3.55% for the second.

Going from `CCCCCCCCCCCCCCCCCC(=O)OC(CC(=O)O)C[N+](C)(C)C` (stereo not given) to `CCCCCCCCCCCCCCCC(=O)OC(CC(=O)O)C[N+](C)(C)C` (stereo not given), the “activity change, negative = inhibition” value falls from -1.08% to -7.1%.

Compared with `CCCCCCCCc1ccc(-c2ccc(C(=O)O)cc2)cc1`, `N=C(N)SCCc1ccc(CCSC(=N)N)cc1` is higher in “activity change, negative = inhibition” value: -19% for the first, -2.86% for the second.

Compared with `O=C(/C=C/c1ccc(O)c(O)c1)OCCc1ccccc1`, `O=C(O)CC1CC(c2ccccc2)=NO1` (stereo not given) is higher in “activity change, negative = inhibition” value: -14.1% for the first, -7.67% for the second.

Going from `Nc1ncnc2c1c(I)cn2[C@@H]1C[C@H](N)[C@@H](O)[C@H]1O` to `NC[C@H]1O[C@@H](n2cnc3c(N)ncnc32)[C@H](O)[C@@H]1O`, the “activity change, negative = inhibition” value falls from 6.42% to -3.92%.

Going from `OCC1O[C@H](O)C(Cl)C(O)C1O` (stereo not given in full) to `CNc1ncnc2c1ncn2[C@@H]1O[C@H](CO)[C@@H](O)[C@H]1O`, the “activity change, negative = inhibition” value rises from 2.13% to 3.88%.

Compared with `O=P(O)(O)C(Cl)(Cl)P(=O)(O)O`, `CSc1nc(N)c2ncn([C@@H]3O[C@H](COP(=O)(O)OP(=O)(O)OP(=O)(O)O)[C@@H](O)[C@H]3O)c2n1` is higher in “activity change, negative = inhibition” value: -3.26% for the first, 0.425% for the second.

Going from `CC(=O)/C=C1\C(=O)N(C)c2ccccc21` to `CC(C)NCC(O)COc1cccc2ccccc12` (stereo not given), the “activity change, negative = inhibition” value rises from -9.4% to 4.54%.

Going from `Ic1ccc(N2CCN(Cc3c[nH]c4ncccc34)CC2)cc1` to `COc1ccccc1N1CCN(CCCCNS(=O)(=O)c2cccc3c(N(C)C)cccc23)CC1`, the “activity change, negative = inhibition” value rises from -12.4% to -5.21%.

Compared with `Nc1ncnc2c1ncn2[C@@H]1O[C@H](COP(=O)(O)OP(=O)(O)OP(=O)(O)OP(=O)(O)OC[C@@H]2O[C@H](n3cnc4c(N)ncnc43)[C@@H](O)[C@H]2O)[C@@H](O)[C@H]1O`, `C[N+](C)(C)CCOP(=O)(O)OP(=O)([O-])OC[C@H]1O[C@@H](n2ccc(N)nc2=O)[C@H](O)[C@@H]1O` is higher in “activity change, negative = inhibition” value: -1.44% for the first, 5.2% for the second.

Going from `COc1ccc2c(c1)CCC1C2CC[C@@]2(C)C1CC[C@@H]2NCCCCCCN1C(=O)CCC1=O` (stereo not given in full) to `C=C[C@H]1CN2CC[C@@H]1C[C@@H]2[C@@H](O)c1ccnc2ccc(OC)cc12`, the “activity change, negative = inhibition” value rises from 1.35% to 3.58%.

First: CN1C2CC(OC(=O)[C@H](CO)c3ccccc3)CC1C1OC12 (stereo not given in full)
Second: C[N+]1(C)CCC(OC(=O)C(c2ccccc2)c2ccccc2)CC1
The “activity change, negative = inhibition” value of the first is higher: 10.1% for the first, -6.3% for the second.

First: NCCSSCCN
Second: CNC(=O)[C@H]1O[C@@H](n2cnc3c(NCc4ccc(N)cc4)ncnc32)[C@H](O)[C@@H]1O
The “activity change, negative = inhibition” value of the first is higher: 2.94% for the first, -0.872% for the second.

`c1cnc2c(c1)ccc1cccnc12` was tested, and the “activity change, negative = inhibition” value was 0.326%.

In the case of `C[N+]1(C)C2CC(OC(=O)[C@H](CO)c3ccccc3)CC1C1OC12` (stereo not given in full), the Potency is reported as “inactive”.
